From the supplement of paper PMC12350171
Counter-ions that a name gives are not always drawn.

System: Shigella flexneri
Assay: growth AUC normalised to DMSO control (fraction of control); higher = less growth inhibition, active = hit call of the paper
Conditions: 20 µM;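 active = AUC significantly below DMSO controls by Student t-fit with adjusted P under 0.01; inactive = not significantly reduced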
How it was run: (§1)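 Three biological replicates were carried out, with OD578 read hourly for 24 h. Before inoculation at a starting OD578 of 0.01, pathogens were passaged anaerobically twice; plates were pre-reduced mGAM containing 20 μM compound and 1% DMSO, sealed with breathable membranes, and the Haemophilus parainfluenzae medium carried added hemin and NAD. Area under each growth curve was calculated by the trapezoidal rule up to the exponential-to-stationary transition and normalised to DMSO controls on the same plate.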

SMILES | growth AUC normalised to DMSO control
C=CC[N@@+]12CC[C@@]34c5ccccc5N5/C=C6/[C@H]7C[C@H]8[C@@]9(CC[N@@+]8(CC=C)C/C7=C/CO)c7ccccc7N(/C=C(/[C@@H](C[C@@H]31)/C(=C\CO)C2)[C@H]54)[C@@H]69 [Alcuronium chloride] | 1 (inactive)
CCc1ccc(CCOc2ccc(CC3SC(=O)NC3=O)cc2)nc1 (configuration not stated) [Pioglitazone] | 0.958 (inactive)
CC1CC(OC(=O)c2ccccc2O)CC(C)(C)C1 (configuration not stated) [Homosalate] | 0.996 (inactive)
CC(C)N1CCN(c2ccc(OCC3COC(Cn4cncn4)(c4ccc(Cl)cc4Cl)O3)cc2)CC1 (configuration not stated) [Terconazole] | 0.982 (inactive)
O=C(Nc1ccc([N+](=O)[O-])cc1Cl)c1cc(Cl)ccc1O [Niclosamide] | 0.983 (inactive)
CCN1C(=O)NC(c2ccccc2)C1=O (configuration not stated) [Ethotoin] | 0.99 (inactive)
COc1cc(Cc2cnc(N)nc2N)cc(OC)c1OC [Trimethoprim] | 0.0632 (active)

System: Vibrio cholerae
Assay: as above
Conditions: 20 µM
How it was run: as §1

SMILES | growth AUC normalised to DMSO control
O=C(NCC(O)CO)c1c(I)c(C(=O)NCC(O)CO)c(I)c(N(CCO)C(=O)CO)c1I (configuration not stated) [Ioversol] | 1.07 (inactive)
CC(CN(C)C)CN1c2ccccc2Sc2ccccc21 (configuration not stated) [Trimeprazine tartrate] | 0.895 (inactive)
CCCCC[C@H](O)/C=C/[C@H]1[C@H](O)CC(=O)[C@@H]1CCCCCCC(=O)O [Alprostadil] | 0.99 (inactive)
CCCCOC(=O)c1ccc(O)cc1 [Butylparaben] | 0.896 (inactive)
CN1CCCN=C1/C=C/c1cccc(O)c1 [Oxantel pamoate] | 1.05 (inactive)
Cc1ccc(S(=O)(=O)NC(=O)NN2CC3CCCC3C2)cc1 (configuration not stated) [Gliclazide] | 1.02 (inactive)
CC1CNc2c(cccc2S(=O)(=O)N[C@@H](CCCNC(=N)N)C(=O)N2CC[C@@H](C)C[C@@H]2C(=O)O)C1 (some centres not stated) [Argatroban] | 1 (inactive)
CCCCC1C(=O)N(c2ccccc2)N(c2ccc(O)cc2)C1=O (configuration not stated) [Oxyphenbutazone] | 1.03 (inactive)
COc1c(N2C[C@@H]3CCCN[C@@H]3C2)c(F)cc2c(=O)c(C(=O)O)cn(C3CC3)c12 [Moxifloxacin] | 0.0211 (active)
CN(Cc1ccc(C(C)(C)C)cc1)Cc1cccc2ccccc12 [Butenafine hydrochloride] | 0.926 (inactive)
CC(=O)OCC(=O)[C@@]12N=C(C)O[C@@H]1C[C@H]1[C@@H]3CCC4=CC(=O)C=C[C@]4(C)[C@H]3[C@@H](O)C[C@@]12C [Deflazacort] | 1 (inactive)
CN1CCN(C2=Nc3ccccc3Oc3ccc(Cl)cc32)CC1 [Loxapine succinate] | 0.907 (inactive)
CC(C)(C)NCC(O)COc1cccc2c1CCC(=O)N2 (configuration not stated) [Carteolol hydrochloride] | 0.993 (inactive)
O=C(CCCCCCC(=O)Nc1ccccc1)NO [Vorinostat] | 0.996 (inactive)
O=C1CN(/N=C/c2ccc([N+](=O)[O-])o2)C(=O)N1 [Nitrofurantoin] | 0.964 (inactive)
N=C(N)NCC1COC2(CCCCC2)O1 (configuration not stated) [Guanadrel sulfate] | 0.983 (inactive)
CC(=O)Nc1ccc(OCC(O)CNC(C)C)cc1 (configuration not stated) [Practolol] | 1.02 (inactive)
C[C@H](O)C(=O)Nc1c(I)c(C(=O)NC(CO)CO)c(I)c(C(=O)NC(CO)CO)c1I [Iopamidol] | 1.07 (inactive)
Cc1ncc(CO)c(CO)c1O [Pyridoxine hydrochloride] | 0.996 (inactive)
CC1=C(CC(=O)O)c2cc(F)ccc2/C1=C\c1ccc([S+](C)[O-])cc1 (configuration not stated) [Sulindac] | 1.01 (inactive)

SMILES | growth AUC normalised to DMSO control
CC(C)CC(=O)N[C@H](C(=O)N[C@H](C(=O)N[C@@H](CC(C)C)[C@@H](O)CC(=O)N[C@@H](C)C(=O)N[C@@H](CC(C)C)[C@@H](O)CC(=O)O)C(C)C)C(C)C [Pepstatin A] | 1.04 (inactive)
CC(COc1ccccc1)N(CCCl)Cc1ccccc1 (configuration not stated) [Phenoxybenzamine hydrochloride] | 1.01 (inactive)
CCN[C@H]1CN(CCCOC)S(=O)(=O)c2sc(S(N)(=O)=O)cc21 [Brinzolamide] | 0.965 (inactive)
CCCCOc1cc(C(=O)OCCN(CC)CC)ccc1N [Benoxinate hydrochloride] | 0.936 (inactive)
CNCC[C@@H](Oc1ccccc1C)c1ccccc1 [Tomoxetine hydrochloride] | 1.01 (inactive)
Cc1cc(=O)n(-c2ccccc2)n1C [Antipyrine] | 1.01 (inactive)
OC(Cn1cncn1)(Cn1cncn1)c1ccc(F)cc1F [Fluconazole] | 1.04 (inactive)
O=C1O[C@H]([C@@H](O)CO)C(O)=C1O [Ascorbic acid] | 1.02 (inactive)
c1ccc(CNc2ncnc3nc[nH]c23)cc1 [Aminopurine, 6-benzyl] | 0.953 (inactive)
CC(CCc1ccccc1)NCC(O)c1ccc(O)c(C(N)=O)c1 (configuration not stated) [Labetalol hydrochloride] | 0.972 (inactive)
OCCN(CCO)c1nc(N2CCCCC2)c2nc(N(CCO)CCO)nc(N3CCCCC3)c2n1 [Dipyridamole] | 1.01 (inactive)
CCCCCCCCNC(C)C(O)c1ccc(SC(C)C)cc1 (configuration not stated) [Suloctidil] | 1 (inactive)
CCCCCCC[N+](CC)(CC)CCCCc1ccc(Cl)cc1 [Clofilium tosylate] | 1.02 (inactive)
C=CC[N@@+]12CC[C@@]34c5ccccc5N5/C=C6/[C@H]7C[C@H]8[C@@]9(CC[N@@+]8(CC=C)C/C7=C/CO)c7ccccc7N(/C=C(/[C@@H](C[C@@H]31)/C(=C\CO)C2)[C@H]54)[C@@H]69 [Alcuronium chloride] | 1.09 (inactive)
CCc1ccc(CCOc2ccc(CC3SC(=O)NC3=O)cc2)nc1 (configuration not stated) [Pioglitazone] | 0.911 (inactive)
CC1CC(OC(=O)c2ccccc2O)CC(C)(C)C1 (configuration not stated) [Homosalate] | 1.02 (inactive)
CC(C)N1CCN(c2ccc(OCC3COC(Cn4cncn4)(c4ccc(Cl)cc4Cl)O3)cc2)CC1 (configuration not stated) [Terconazole] | 1 (inactive)
O=C(Nc1ccc([N+](=O)[O-])cc1Cl)c1cc(Cl)ccc1O [Niclosamide] | 0.0756 (active)
CCN1C(=O)NC(c2ccccc2)C1=O (configuration not stated) [Ethotoin] | 0.996 (inactive)
COc1cc(Cc2cnc(N)nc2N)cc(OC)c1OC [Trimethoprim] | 0.0115 (active)
